Test results: PubChem BioAssay (Tox21)
Unmarked numbers belong to inactive results. Records with an inconclusive call do not appear. Where a call stands in place of a potency, no number is given. Active and inactive are the calls of the source. Calls follow the shape of the dose curve; as a rule, active = well fitted curve in the direction sought with a large enough effect in the repeat runs; inconclusive = weak or mixed curves; inactive = no such curve, though single readings can be large; an effect the other way counts as inactive or inconclusive.

Legend:
[1] = qHTS RealTime-Glo MT Cell Viability Assay in HEK293 cells - 16 hour (AID 1224872); also: nearly all actives have a fitted effect of over 50% in size; also: potency is read from the fitted curve at half-maximal effect
In short: (§1)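 Cells + reagent dispensed (600 cells/well, HEK293) → 5 h at 37 C/5% CO2 → 23 nL compound in DMSO pinned → 40 h at 37 C → luminescence read at 0, 8, 16, 24, 32, 40 h.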

[2] = qHTS RealTime-Glo MT Cell Viability Assay in HepG2 cells - 8 hour (AID 1224873); also: nearly all actives have a fitted effect of over 55% in size; also: potency is read from the fitted curve at half-maximal effect
In short: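 HepG2 cells (600/well) mixed with RealTime-Glo MT reagent, settled 5 h at 37 C/5% CO2 before compound addition. Nonlytic NanoLuc luminescence from viable-cell prosubstrate reduction read repeatedly during 40 h treatment at 37 C.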

[3] = qHTS RealTime-Glo MT Cell Viability Assay in HEK293 cells - 40 hour (AID 1224874); conditions: RealTime-Glo luminescence; max response: stronger effect = lower value; also: nearly all actives have a fitted effect of over 50% in size; also: potency is read from the fitted curve at half-maximal effect
In short: (§2)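 Tox21 screen in HEK293 using RealTime-Glo MT chemistry, with cells and reagent co-dispensed. Luminescence proportional to viable cell number was captured at intervals during 40 h compound exposure at 37 C.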

[4] = A CellTox Green Cytotoxicity Assay to monitor cytotoxicity in HEK293 cells - 24 hour (AID 1224875); also: nearly all actives have a fitted effect of over 45% in size; also: potency is read from the fitted curve at half-maximal effect
In short: (§3)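 Seeding of HEK293 cells together with cytotoxicity dye preceded a 5 h incubation at 37 C/5% CO2. Test compounds in DMSO were then added and fluorescence monitored across 40 h.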

[5] = A CellTox Green Cytotoxicity Assay to monitor cytotoxicity in HepG2 cells - 16 hour (AID 1224876); also: nearly all actives have a fitted effect of over 45% in size; also: potency is read from the fitted curve at half-maximal effect
In short: (§4)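 Nonlytic assay: viable cells exclude the dye, so fluorescence scales with cell death. HepG2 at 600 cells/well, compounds added after 5 h, signal read across 40 h.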

[6] = A CellTox Green Cytotoxicity Assay to monitor cytotoxicity in HepG2 cells - 24 hour (AID 1224878); also: nearly all actives have a fitted effect of over 45% in size; also: potency is read from the fitted curve at half-maximal effect
In short: as §4

[7] = A CellTox Green Cytotoxicity Assay to monitor cytotoxicity in HepG2 cells - 40 hour (AID 1224879); also: nearly all actives have a fitted effect of over 40% in size; also: potency is read from the fitted curve at half-maximal effect
In short: as §4

[8] = qHTS RealTime-Glo MT Cell Viability Assay in HEK293 cells - 0 hour (AID 1224880); also: top concentration of the series differs between compounds; nearly all actives have a fitted effect of over 45% in size
In short: as §2

[9] = A CellTox Green Cytotoxicity Assay to monitor cytotoxicity in HEK293 cells - 32 hour (AID 1224881); also: nearly all actives have a fitted effect of over 40% in size; also: potency is read from the fitted curve at half-maximal effect
In short: as §3

[10] = A CellTox Green Cytotoxicity Assay to monitor cytotoxicity in HepG2 cells - 0 hour (AID 1224882); also: nearly all actives have a fitted effect of over 35% in size; also: potency is read from the fitted curve at half-maximal effect
In short: as §4

[11] = A CellTox Green Cytotoxicity Assay to monitor cytotoxicity in HepG2 cells - 32 hour (AID 1224883); also: nearly all actives have a fitted effect of over 50% in size; also: potency is read from the fitted curve at half-maximal effect
In short: as §4

[12] = A CellTox Green Cytotoxicity Assay to monitor cytotoxicity in HEK293 cells - 8 hour (AID 1224884); also: nearly all actives have a fitted effect of over 35% in size; also: potency is read from the fitted curve at half-maximal effect
In short: as §3

[13] = qHTS RealTime-Glo MT Cell Viability Assay in HepG2 cells - 16 hour (AID 1224885); also: nearly all actives have a fitted effect of over 50% in size; also: potency is read from the fitted curve at half-maximal effect
In short: (§5)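 Real-time, nonlytic viability: 600 HepG2 cells/well mixed with NanoLuc enzyme plus prosubstrate; 5 h settle, compound (DMSO) added by pintool; luminescence monitored over 40 h at 37 C.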

[14] = qHTS RealTime-Glo MT Cell Viability Assay in HEK293 cells - 24 hour (AID 1224886); also: nearly all actives have a fitted effect of over 50% in size; also: potency is read from the fitted curve at half-maximal effect
In short: as §1

[15] = qHTS RealTime-Glo MT Cell Viability Assay in HEK293 cells - 8 hour (AID 1224887); also: nearly all actives have a fitted effect of over 50% in size; also: potency is read from the fitted curve at half-maximal effect
In short: as §2

[16] = A CellTox Green Cytotoxicity Assay to monitor cytotoxicity in HEK293 cells - 16 hour (AID 1224888); also: nearly all actives have a fitted effect of over 35% in size; also: potency is read from the fitted curve at half-maximal effect
In short: as §3

[17] = qHTS RealTime-Glo MT Cell Viability Assay in HepG2 cells - 0 hour (AID 1224889); also: nearly all actives have a fitted effect of over 50% in size
In short: as §5

[18] = A CellTox Green Cytotoxicity Assay to monitor cytotoxicity in HepG2 cells - 8 hour (AID 1224890); also: nearly all actives have a fitted effect of over 45% in size; also: potency is read from the fitted curve at half-maximal effect
In short: as §4

[19] = qHTS RealTime-Glo MT Cell Viability Assay in HepG2 cells - 32 hour (AID 1224877); also: nearly all actives have a fitted effect of over 55% in size; also: potency is read from the fitted curve at half-maximal effect
In short: as §5

Row | Compound | Potency [1] | Potency [2] | max response [3] | Potency [4] | Potency [5] | Potency [6] | Potency [7] | Potency [8] | Potency [9] | Potency [10] | Potency [11] | Potency [12] | Potency [13] | Potency [14] | Potency [15] | Potency [16] | Potency [17] | Potency [18] | Potency [19] | Potency [3]
1 | CSc1cnc(C)cn1 | inactive | inactive | 7.94% | 89.4 µM (active) | 89.4 µM (active) | 63.3 µM (active) | 63.3 µM (active) | inactive | 89.4 µM (active) | 56.4 µM (active) | 63.3 µM (active) | 63.3 µM (active) | inactive | inactive | inactive | 89.4 µM (active) | inactive | 56.4 µM (active) | – | –
2 | Cc1ccc(O)c2ncccc12 | inactive | inactive | -18.6% | inactive | inactive | – | 7.56 µM (active) | inactive | – | inactive | 8.49 µM (active) | inactive | inactive | inactive | inactive | inactive | inactive | inactive | inactive | –
3 | Fc1ccc([C@@H]2CCNC[C@H]2COc2ccc3c(c2)OCO3)cc1 | inactive | inactive | – | inactive | 23.9 µM (active) | 26.8 µM (active) | 26.8 µM (active) | – | – | inactive | 26.8 µM (active) | inactive | – | – | inactive | inactive | – | inactive | – | –
4 | CCN(Cc1cccnc1)C(=O)c1cccc(Cl)c1[C@]1(C)C(=O)N(Cc2ccc(OC)cc2OC)c2ccc(Cl)cc21 | 22.9 µM (active) | 20.4 µM (active) | – | inactive | inactive | inactive | inactive | inactive | inactive | inactive | – | – | – | 20.4 µM (active) | 20.4 µM (active) | inactive | inactive | inactive | – | 20.4 µM (active)
5 | CN(C)c1ccc(C2(c3ccc(N(C)C)cc3)OC(=O)c3cc(N(C)C)ccc32)cc1 | inactive | – | -1.22% | inactive | inactive | inactive | inactive | inactive | inactive | inactive | inactive | inactive | – | inactive | inactive | inactive | inactive | inactive | – | –
6 | c1cc(C(c2ccc(OCC3CO3)cc2)c2ccc(OCC3CO3)cc2)ccc1OCC1CO1 (configuration not stated) | inactive | inactive | – | inactive | inactive | inactive | inactive | inactive | – | inactive | inactive | inactive | – | – | inactive | inactive | inactive | inactive | – | –
7 | N=C1N=C(N)c2cc3ccccc3cc21 | 27.5 µM (active) | – | – | 54.9 µM (active) | 43.6 µM (active) | 24.5 µM (active) | 24.5 µM (active) | – | 54.9 µM (active) | inactive | 33.4 µM (active) | – | 38.9 µM (active) | 24.5 µM (active) | 43.6 µM (active) | 54.9 µM (active) | inactive | – | 24.5 µM (active) | 32.1 µM (active)
